The text below walks through data of PubChem BioAssay.

Unmarked numbers belong to inactive results. For part of these data: Results with a measured potency or affinity are listed apart. The source made the active and inactive calls. Unless noted, how the calls were made is not given here.

The nature of experiment [1]: antimalarial activity against Dd2 strain (AID 2302;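 active means growth inhibition above 50% at the single 2 µM test dose, taken to imply half-maximal potency below 2 µM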;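 further: 0% = DMSO untreated growth and 100% = chloroquine plus artemisinin killed control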). To be noted: P. falciparum Dd2 in RBCs, LDH growth readout, 72 h; at 2 µM; active compounds read high.
Experiment [2] is described as follows: human hepatoma cell viability loss – ATP luminescence, cytotoxicity control for P. falciparum antimalarial project, primary screen (AID 2303;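 active means inhibition above 50%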;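 further: 0% = DMSO wells and 100% = digitonin-killed cells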). Particulars: HepG2 viability, 24-48 h, at 10 µM, active compounds read high.
Experiment [3] deals with L-lactate dehydrogenase (Plasmodium falciparum (isolate CDC / Honduras)) (UniProt Q27743). Put plainly: PfLDH activity inhibition – cell lysate, 3D7 strain, counter-screen for P. falciparum growth inhibition project (AID 2304).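 Further: 0% = vehicle and 100% = reference inhibitor.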 Particulars: P. falciparum 3D7 crude extract, LDH APAD/NBT absorbance; at 2 µM; active compounds read high.
Experiment [4] can be described thus: inhibition of 3D7 malaria parasite growth – strain 3D7 (AID 2306).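 Further: 0% = DMSO wells and 100% = chloroquine plus artemisinin control wells.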 Particulars: P. falciparum 3D7 erythrocytic growth, LDH absorbance, 72 h; at 2 µM; active compounds read high.
Experiment [5] has as its target Calcium-dependent protein kinase 1 (Plasmodium falciparum (isolate 3D7)) (UniProt P62344). In words: PfCDPK1 kinase inhibitors, biochemical, TCAMS library (AID 1159585; cut-off not given, nearly all actives have IC50 up to about 0.98 µM;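 further: inhibitors leave more ATP so luminescence rises with inhibition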). To be noted: recombinant PfCDPK1, Kinase-Glo ATP depletion luminescence. For orientation: Kinase-Glo reads ATP consumption through a luciferase reaction.
Experiment [6] has as its target Plasmodium falciparum protein kinase 6 (PK6, PF3D7_1337100) (UniProt Q8IDW1). Put plainly: PfPK6 kinase inhibitors, biochemical, TCAMS library (AID 1159586). To be noted: recombinant PfPK6, Kinase-Glo ATP depletion luminescence.
Experiment [7] addresses Protein kinase 7 (PK7), Plasmodium falciparum 3D7 (PF3D7_0213400) (UniProt Q7YTF7). In words: inhibition of Plasmodium PK7 catalytic activity – biochemical, TCAMS antimalarial set, Kinase-Glo luminescence (AID 1159587). Particulars: recombinant PfPK7, Kinase-Glo ATP depletion luminescence.
Experiment [8] has as its target Calcium-dependent protein kinase 4 (Plasmodium falciparum (isolate 3D7)) (UniProt Q8IBS5). Put plainly: PfCDPK4 kinase inhibitors, biochemical, TCAMS library (AID 1159588; cut-off not given, nearly all actives have IC50 up to about 0.91 µM). Particulars: recombinant PfCDPK4, Kinase-Glo ATP depletion luminescence.

Sequence of Calcium-dependent protein kinase 1 (Plasmodium falciparum (isolate 3D7)) (P62344 whole entry, looked up): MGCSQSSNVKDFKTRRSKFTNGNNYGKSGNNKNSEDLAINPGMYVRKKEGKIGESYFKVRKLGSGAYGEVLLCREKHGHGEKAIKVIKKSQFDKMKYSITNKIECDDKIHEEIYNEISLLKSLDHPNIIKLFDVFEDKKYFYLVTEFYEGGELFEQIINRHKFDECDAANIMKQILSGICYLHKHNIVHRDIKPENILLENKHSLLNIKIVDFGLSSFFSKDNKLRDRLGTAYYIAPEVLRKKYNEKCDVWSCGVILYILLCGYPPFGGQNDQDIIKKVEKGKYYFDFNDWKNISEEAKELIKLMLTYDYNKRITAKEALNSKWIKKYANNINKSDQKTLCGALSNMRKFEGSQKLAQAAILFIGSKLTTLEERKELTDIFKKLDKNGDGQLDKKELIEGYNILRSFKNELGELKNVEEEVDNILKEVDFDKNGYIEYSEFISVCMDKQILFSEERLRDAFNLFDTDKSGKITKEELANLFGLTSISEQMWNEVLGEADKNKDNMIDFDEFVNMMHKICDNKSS
Sequence of Calcium-dependent protein kinase 4 (Plasmodium falciparum (isolate 3D7)) (Q8IBS5 whole entry, looked up): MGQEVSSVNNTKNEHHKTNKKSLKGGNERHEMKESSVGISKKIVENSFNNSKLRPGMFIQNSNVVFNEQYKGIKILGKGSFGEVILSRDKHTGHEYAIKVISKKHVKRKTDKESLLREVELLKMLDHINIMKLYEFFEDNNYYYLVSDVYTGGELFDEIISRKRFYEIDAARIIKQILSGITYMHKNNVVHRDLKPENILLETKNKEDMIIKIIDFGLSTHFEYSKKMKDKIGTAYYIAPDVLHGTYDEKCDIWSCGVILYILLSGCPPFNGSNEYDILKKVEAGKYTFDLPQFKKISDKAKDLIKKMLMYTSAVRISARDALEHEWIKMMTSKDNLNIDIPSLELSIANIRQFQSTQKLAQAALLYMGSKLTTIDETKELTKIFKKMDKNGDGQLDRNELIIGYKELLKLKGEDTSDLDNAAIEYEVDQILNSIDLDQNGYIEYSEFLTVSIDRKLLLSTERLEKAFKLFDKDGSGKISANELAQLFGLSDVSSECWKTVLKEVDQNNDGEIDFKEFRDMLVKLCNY
Sequence of Protein kinase 7 (PK7), Plasmodium falciparum 3D7 (PF3D7_0213400) (Q7YTF7 1-343): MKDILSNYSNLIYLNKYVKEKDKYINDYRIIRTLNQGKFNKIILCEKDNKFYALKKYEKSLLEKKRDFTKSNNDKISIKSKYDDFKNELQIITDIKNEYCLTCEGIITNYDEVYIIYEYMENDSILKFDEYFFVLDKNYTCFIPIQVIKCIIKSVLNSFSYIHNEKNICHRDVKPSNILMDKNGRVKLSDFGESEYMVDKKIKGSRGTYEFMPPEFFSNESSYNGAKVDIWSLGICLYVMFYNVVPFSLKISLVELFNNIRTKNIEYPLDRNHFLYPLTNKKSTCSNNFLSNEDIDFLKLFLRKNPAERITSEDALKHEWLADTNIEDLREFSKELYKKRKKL
Sequence of L-lactate dehydrogenase (Plasmodium falciparum (isolate CDC / Honduras)) (Q27743 whole entry, looked up): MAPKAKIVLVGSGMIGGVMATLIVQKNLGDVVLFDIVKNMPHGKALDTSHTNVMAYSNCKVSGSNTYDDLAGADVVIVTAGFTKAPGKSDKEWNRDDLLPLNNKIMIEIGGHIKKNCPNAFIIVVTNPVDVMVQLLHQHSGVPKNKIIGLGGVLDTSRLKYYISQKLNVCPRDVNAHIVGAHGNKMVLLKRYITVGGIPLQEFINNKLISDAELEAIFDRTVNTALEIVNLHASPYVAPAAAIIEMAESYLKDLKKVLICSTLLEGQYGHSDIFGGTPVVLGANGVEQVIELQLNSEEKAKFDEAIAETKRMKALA
Sequence of Plasmodium falciparum protein kinase 6 (PK6, PF3D7_1337100) (Q8IDW1 1-305): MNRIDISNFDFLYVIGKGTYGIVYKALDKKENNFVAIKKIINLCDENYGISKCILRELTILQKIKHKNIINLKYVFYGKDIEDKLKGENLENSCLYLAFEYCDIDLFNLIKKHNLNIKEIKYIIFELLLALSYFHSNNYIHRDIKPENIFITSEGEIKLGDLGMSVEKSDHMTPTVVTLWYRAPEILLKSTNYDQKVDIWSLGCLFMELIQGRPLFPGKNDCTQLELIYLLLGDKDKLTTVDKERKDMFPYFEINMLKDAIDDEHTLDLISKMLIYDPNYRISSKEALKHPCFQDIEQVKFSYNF

As usually defined, the inhibition is the relative decrease from the control value, in per cent. Take `COc1ccc(-c2ccccc2CNc2nc(NCCc3ccc(O)cc3)nc(N3CCNCC3)n2)cc1`: the growth inhibition in experiment [1] was 3%; in experiment [4], 86% (active). Also, the values for the inhibition in experiment [2] and in experiment [3] were 48% and -3%, respectively. In addition, the result in experiment [5], in experiment [6], in experiment [7] and in experiment [8] was inactive.

`O=C(Nc1cccc([N+](=O)[O-])c1)Nc1ccc(Cl)c(C(F)(F)F)c1`: the growth inhibition is 87% (active) in experiment [1] and 96% (active) in experiment [4]. The inhibition in experiment [2] is 15%; in experiment [3], 6%. Further, the result in experiment [5], in experiment [6], in experiment [7] and in experiment [8] was inactive.

As to `O=C(/C=C/c1ccc(C(F)(F)F)cc1)NCCCCCN1CCCN(C(=O)Nc2ccc(Cl)c(C(F)(F)F)c2)CC1`, the growth inhibition in experiment [1] was 31%; in experiment [4] it was 99% (active). The figures for the inhibition in experiment [2] and in experiment [3] were 64% (active) and 4%, respectively. Moreover, the outcome in experiment [5], in experiment [6], in experiment [7] and in experiment [8] was inactive.

Consider `O=C(CSc1nc(-c2ccccc2Cl)ns1)Nc1ccc2c(c1)OCO2`, for which the growth inhibition in experiment [1] was 77% (active); in experiment [4], 93% (active). Moreover, the inhibition in experiment [2] was -8%; in experiment [3], -5%. For the same compound, the outcome in experiment [5], in experiment [6], in experiment [7] and in experiment [8] was inactive.

For `Cc1[nH]c(C)c(-c2ccc(-c3ccc(C(F)F)cc3)nc2)c(=O)c1Cl`, the growth inhibition was 96% (active) in experiment [1] and 97% (active) in experiment [4]. In addition, the figures for the inhibition in experiment [2] and in experiment [3] were 0% and -2%, respectively. The outcome in experiment [5], in experiment [6], in experiment [7] and in experiment [8] was inactive.

As for `COc1ccc(CCN(C)CCCCc2ccc(NC(=O)c3cccc4c(=O)c5cc(F)ccc5sc34)cc2)cc1OC`, the growth inhibition is 49% in experiment [1] and 96% (active) in experiment [4]. Further, the inhibition in experiment [2] is 98% (active); in experiment [3], 0%. For the same compound, the result in experiment [5], in experiment [6], in experiment [7] and in experiment [8] was inactive.

On to `CC(C)C(C(=O)Nc1ccc(S(=O)(=O)N(C)C)cc1)c1ccc(Cl)cc1` (stereo not drawn), for which the growth inhibition in experiment [1] is 98% (active); in experiment [4] it was 100% (active). In addition, the inhibition was 27% in experiment [2] and -2% in experiment [3]. Also, the outcome in experiment [5], in experiment [6], in experiment [7] and in experiment [8] was inactive.

For `CC(=O)Nc1cccc(CNCc2ccc(-c3cnc(N4CCCC(c5ccccc5)C4)nc3)cc2)c1` (stereo not drawn), the growth inhibition is 22% in experiment [1] and 84% (active) in experiment [4]. Besides, the inhibition in experiment [2] is 16%; in experiment [3], 3%. For the same compound, the outcome in experiment [5], in experiment [6], in experiment [7] and in experiment [8] was inactive.

As for `O=C(/C=C/c1ccc(Cl)c(Cl)c1)NCCCCCN1CCC(c2c[nH]c3c(-c4ccccc4)cccc23)CC1`, the growth inhibition in experiment [1] was 40%; in experiment [4], 99% (active). Also, the figures for the inhibition in experiment [2] and in experiment [3] were 74% (active) and -2%, respectively. Moreover, the outcome in experiment [5], in experiment [6], in experiment [7] and in experiment [8] was inactive.

Take `COc1ccc(-c2cc3nc4c(c(NCCCn5ccnc5)n3n2)CCCC4)cc1`: the growth inhibition in experiment [1] is 74% (active); in experiment [4], 95% (active). Besides, the values for the inhibition in experiment [2] and in experiment [3] were 5% and -2%, respectively. Besides, the result in experiment [5], in experiment [6], in experiment [7] and in experiment [8] was inactive.

As to `C[C@@H](C(N)=O)N1CCCCC1c1ccc(OCc2cccc(F)c2)cc1` (stereo partly drawn), the results for the growth inhibition in experiment [1] and in experiment [4] were 96% (active) and 84% (active), respectively. Moreover, the inhibition in experiment [2] is 79% (active); in experiment [3] it was 9%. The outcome in experiment [5], in experiment [6], in experiment [7] and in experiment [8] was inactive.

Regarding `CCOC(=O)c1ccc(NC(=O)Nc2cccc(-c3ccc(-c4nc5ccc(F)cc5[nH]4)cc3)c2)cc1`, the growth inhibition is 97% (active) in experiment [1] and 101% (active) in experiment [4]. Further, the inhibition in experiment [2] is 40%; in experiment [3], 1%. For the same compound, the result in experiment [5], in experiment [6], in experiment [7] and in experiment [8] was inactive.

As for `COc1ccccc1-c1csc(C(=O)NCC2CCN(Cc3ccc(C(C)C)cc3)C2)c1` (stereo not drawn), the figures for the growth inhibition in experiment [1] and in experiment [4] were 6% and 81% (active), respectively. The inhibition in experiment [2] was 24%; in experiment [3] it was 1%. In addition, the result in experiment [5], in experiment [6], in experiment [7] and in experiment [8] was inactive.

As for `COc1cccc(CC(=O)N2CCC(n3c(C)nc4ccc(F)cc43)CC2)c1`, the growth inhibition in experiment [1] was 99% (active); in experiment [4], 100% (active). Also, the values for the inhibition in experiment [2] and in experiment [3] were -8% and -3%, respectively. Further, the outcome in experiment [5], in experiment [6], in experiment [7] and in experiment [8] was inactive.

`CC1(C)N=C(N)N=C(N)N1OCc1cccc2c1ccc1ccccc12`: the growth inhibition in experiment [1] is 97% (active); in experiment [4], 95% (active). The inhibition was 63% (active) in experiment [2] and 4% in experiment [3]. The outcome in experiment [5], in experiment [6], in experiment [7] and in experiment [8] was inactive.

Consider `Cc1ccc(F)cc1S(=O)(=O)N1CCCCC(c2ccc(C(F)(F)F)cc2)=N1`, for which the growth inhibition in experiment [1] is 75% (active); in experiment [4] it was 82% (active). The inhibition in experiment [2] was 8%; in experiment [3] it was 7%. In addition, the result in experiment [5], in experiment [6], in experiment [7] and in experiment [8] was inactive.

Turning to `CCN(CC)CCN(Cc1ccc(-c2ccc(C(F)(F)F)cc2)cc1)C(=O)Cn1c(SCc2ccc(F)cc2)nc(=O)c2ccccc21`, the growth inhibition in experiment [1] was 48%; in experiment [4], 98% (active). The figures for the inhibition in experiment [2] and in experiment [3] were 47% and 6%, respectively. Further, the result in experiment [5], in experiment [6], in experiment [7] and in experiment [8] was inactive.

Turning to `O=C(/C=C/c1ccc(Cl)cc1)NCCCCCN1CCC(c2c[nH]c3ccccc23)CC1`, the values for the growth inhibition in experiment [1] and in experiment [4] were 15% and 99% (active), respectively. Besides, the inhibition in experiment [2] is 42%; in experiment [3], 7%. The outcome in experiment [5], in experiment [6], in experiment [7] and in experiment [8] was inactive.

Regarding `O=C(NOCc1ccccc1)c1cc(Cl)ccc1O`, the growth inhibition in experiment [1] was -1%; in experiment [4], 83% (active). Besides, the values for the inhibition in experiment [2] and in experiment [3] were 2% and 5%, respectively. In addition, the result in experiment [5], in experiment [6], in experiment [7] and in experiment [8] was inactive.

Take `CC(O)CNc1nc2ccccc2n1CC(=O)Nc1cccc(C(=O)Nc2cccc(C(F)(F)F)c2)c1` (stereo not drawn): the growth inhibition in experiment [1] was 95% (active); in experiment [4] it was 99% (active). In addition, the inhibition in experiment [2] is 2%; in experiment [3], 0%. The outcome in experiment [5], in experiment [6], in experiment [7] and in experiment [8] was inactive.

For the compound `CSc1cccc(NC(=O)c2cc3ccccc3oc2=O)c1`, the growth inhibition in experiment [1] is 75% (active); in experiment [4], 92% (active). In addition, the figures for the inhibition in experiment [2] and in experiment [3] were -4% and 4%, respectively. For the same compound, the result in experiment [5], in experiment [6], in experiment [7] and in experiment [8] was inactive.
